# PubChem BioAssay AID894 (National Center for Advancing Translational Sciences (NCATS), 2007)
# The whole screen tested about 150,000 compounds, of which about 6,500 (4.3%) were called active. Not shown: some 12% with an inconclusive outcome. The sample holds actives, similar compounds and a random draw of the others, so the mix is not that of the screen. Values without a mark were called inactive. The call rests on the fitted dose curve; in most records, active means well fitted inhibition curve with a large enough effect (not every such curve was filed as active); inconclusive means small, poorly fitted or top-dose-only effect, or another doubt; inactive means no such curve, though single readings can be large or run the other way.
# Target: 15-hydroxyprostaglandin dehydrogenase [NAD(+)] (Homo sapiens) (UniProt P15428)
# Sequence (P15428 whole entry, looked up): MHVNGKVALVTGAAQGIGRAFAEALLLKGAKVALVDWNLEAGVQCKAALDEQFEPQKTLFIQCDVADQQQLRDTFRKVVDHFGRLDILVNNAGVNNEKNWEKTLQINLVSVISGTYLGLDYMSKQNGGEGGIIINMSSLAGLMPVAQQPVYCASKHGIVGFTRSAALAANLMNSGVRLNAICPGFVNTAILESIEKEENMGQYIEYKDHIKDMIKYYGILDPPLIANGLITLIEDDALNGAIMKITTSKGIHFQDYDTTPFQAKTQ
# Test: qHTS Assay for Inhibitors of HPGD (15-Hydroxyprostaglandin Dehydrogenase)
# Conditions: purified HPGD, NADH fluorescence kinetic, PGE2 substrate; activity change, negative = inhibition: hits give low values
# How it was run: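 20 nM HPGD preincubated 15 min at room temperature with compound in 50 mM Tris-HCl pH 8, 0.01% Tween 20. Started with 1 mM NAD+ and 30 uM prostaglandin E2; NADH fluorescence (360/450 nm) read 5 times over 30-s intervals, last minus first.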
# On the % scale 0 is the no-effect control and ±100 the full control effect; potency means the concentration at half of the fitted maximal effect.
Compound,"activity change, negative = inhibition",Potency
O=C(c1ccc(Cl)c(Cl)c1)N1CCCC1,,20 µM (active)
Cc1cccc(NC(=O)CSc2nc3[nH]ncc3c(=O)[nH]2)c1,-11%,
CC(=O)NC1C(Oc2ccc(C)cc2)OC2COC(c3ccco3)OC2C1O (stereo not given),0.675%,
Cc1cc(OCCCC(=O)NCCN2C(=O)S/C(=C\c3cccnc3)C2=O)ccc1Cl,-5.63%,
CCOC(=O)c1c(NC(=O)c2ccc(N3CCOCC3)c([N+](=O)[O-])c2)sc(C)c1C,-7.82%,
C=CCn1c(CCNC(=O)c2cccs2)n[nH]c1=S,-27.1%,
O=C(c1ccccc1)c1ccc(OC(=O)N2CCCC2)cc1,-20%,
C=CCNC(=O)c1csc(-c2ccccc2)n1,,15.8 µM (active)
O=C(CSc1nc2c(cnn2-c2ccc(F)cc2)c(=O)[nH]1)N1CCCCCC1,,15.8 µM (active)
O=C(OCC(=O)c1cccs1)C1=COCCO1,-17.4%,
C=CCn1c(CSc2nc3ccccc3s2)nnc1SCC(=O)NCc1ccco1,,17.8 µM (active)
N#Cc1ccccc1Sc1ccccc1C(=O)OCC(=O)NC1CCCCC1,-19.1%,
CCOc1ccc(S(=O)(=O)NCC2CCCO2)cc1 (stereo not given),-2.22%,
O=C(Nc1ccccc1)c1cccnc1Nc1ccccc1,-10.1%,
O=C(Oc1ccc([N+](=O)[O-])cc1)c1ccc(Cl)c(S(=O)(=O)N2CCCCC2)c1,-21.8%,
Cc1cc2oc(C(=O)Nc3c(C)n(C)n(-c4ccccc4)c3=O)c(C)c2cc1Cl,-3.54%,
O=C(COC(=O)/C=C/c1cccc(Cl)c1)NCCc1ccccc1,-5.17%,
CC1(c2ccccc2)CC(C)(C)N(C(=O)c2cc([N+](=O)[O-])cc([N+](=O)[O-])c2)c2ccccc21 (stereo not given),-4.13%,
C/C(=N/NC(=O)CSc1ccccn1)c1ccc([N+](=O)[O-])cc1,-12.7%,
COc1ccc([N+](=O)[O-])cc1NC(=O)C(C)OC(=O)C1c2ccccc2Oc2ccccc21 (stereo not given),-5.7%,

Compound,"activity change, negative = inhibition",Potency
CC(OC(=O)c1ccccc1N1C(=O)C2C3CCC(C3)C2C1=O)C(=O)c1ccccc1 (stereo not given),-11.4%,
CCS(=O)(=O)n1nc(-c2ccc(OC)cc2)nc1SC,-4.54%,
COC(=O)c1cccc(-n2[nH]nnc2=S)c1,,28.2 µM (active)
COc1ccc(N2C(=O)CC(SC(C)C)C2=O)cc1 (stereo not given),-4.33%,
CCOC(=O)c1c(NC(=O)C2CCN(S(=O)(=O)c3ccc(Cl)cc3)CC2)sc2c1CCCC2,-27.2%,
Cc1ccc(C(=O)/C=C/Nc2ccc(S(=O)(=O)Nc3onc(C)c3C)cc2)cc1,-26.4%,
O=C(NNC(=O)c1cc2c(s1)CCCC2)c1ccccc1,-17.6%,
Cc1ccc(S(=O)(=O)N2CCCC2C(=O)OCc2nc3sc(C)c(C)c3c(=O)[nH]2)cc1 (stereo not given),-20.7%,
O=C(Nc1nc(-c2ccc3c(c2)OCO3)cs1)c1ccncc1,-1.69%,
CCCCC/C=C\C/C=C\C/C=C\CCCCC(=O)NCC(=O)O,-3.51%,
O=[N+]([O-])c1cccc(C2=NCCS2)c1,-12.8%,
Cn1c(SCC(=O)NC2CCCCC2)nnc1-c1cc2ccccc2o1,-3.43%,
O=C(/C=C/c1cccc([N+](=O)[O-])c1)NCCSCc1ccco1,,25.1 µM (active)
O=C(Nc1ccccc1N1CCN(C(=O)c2ccccc2)CC1)c1ccc2c(c1)OCO2,-1.04%,
O=C(Nc1ccon1)c1cccc(Cl)c1,-28.3%,
O=C(/C(=C/c1cccc(Cl)c1)c1nc2ccccc2[nH]1)c1ccccc1,-17.6%,
CCCCN1C(=O)CCC(C(=O)O)C1c1ccc(OC)cc1 (stereo not given),-3.29%,
Cc1cnc(NC(=O)CSc2c(Cl)cccc2Cl)s1,-12.6%,
COc1ccc(N2CCN(C(=O)CSc3ncnc4c3cnn4-c3ccc(OC)cc3)CC2)cc1,-8.74%,
COc1ccccc1-c1nnc(NC(=O)c2ccc3ncsc3c2)o1,-16.3%,

Compound,"activity change, negative = inhibition",Potency
O=C(O)c1cccc(S(=O)(=O)NCCO)c1,-3.87%,
CC1CCCCC1NC(=O)CSc1nnc(N)s1 (stereo not given),,17.8 µM (active)
O=C(CN1C(=O)/C(=C\c2ccccc2F)SC1=S)Nc1nc2ccccc2s1,-21.2%,
O=C(CSc1ncnc2scc(-c3ccccc3)c12)NCc1ccc2c(c1)OCO2,-13.5%,
CCOc1ccccc1/C=c1\sc2nc(-c3ccco3)nn2c1=O,,17.8 µM (active)
CCOC(=O)C1=C(C)NC(=O)N(C(C)=O)C1c1ccc(Cl)cc1 (stereo not given),0.0111%,
N=c1c2c3c(sc2ncn1N)CCCCC3,-10.1%,
Cc1cccc(-c2nc3ccccc3c(=O)n2NC(=O)Cc2ccc(Cl)cc2)c1,-9.37%,
O=C(/C=C/c1ccc([N+](=O)[O-])cc1)NCCSCc1ccco1,-22.9%,
CCc1nnc(NC(=O)CCN(c2ccc(C)cc2)S(=O)(=O)c2ccccc2)s1,-10.2%,
CSc1nc(C)cc(SC(C(C)=O)C(=O)Nc2ccccc2)n1 (stereo not given),,25.1 µM (active)
O=C(Nc1ccccc1)Nc1ccccc1C(=O)NCc1ccco1,-6.05%,
CCn1c(SCC(=O)c2ccc3ccccc3c2)nnc1-c1cccs1,-18.4%,
Cc1nn(-c2ccccc2)c2c1C(c1cccc([N+](=O)[O-])c1)N(c1ccccc1)C(=O)N2 (stereo not given),-6.84%,
CCn1ncc(Br)c1C(=O)Nc1cc(C)ccc1F,0.199%,
NC(=O)C1CCN(C(=O)c2ccc(-c3ccccc3)cc2)CC1,-4.39%,
Cc1cc(SCC(=O)NCCN2C(=O)CSC2=O)nc2ccccc12,-24.5%,
Cn1c(=O)c(Sc2ccc(Cl)cc2)c(O)c2ccccc21,-12.7%,
Cc1c(Br)cc(C(=O)N2CCCCCC2)c(C)c1C,,14.1 µM (active)
CCN(C(=O)CSc1ncn[nH]1)c1cccc2ccccc12,-11.5%,
